Calls of active or inactive are those of the source. How the calls were made is not given here.
target: Pantothenate synthetase (Mycobacterium tuberculosis (strain ATCC 25618 / H37Rv)) (UniProt P9WIL5); assay: Coupled enzyme confirmation of inhibitors against recombinant Mtb PanC (AID 375); conditions: coupled enzyme assay; at 10 µM, active compounds read high;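 further: 0% = full reaction with vehicle and 100% = no enzyme background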
Sequence (P9WIL5 whole entry, looked up): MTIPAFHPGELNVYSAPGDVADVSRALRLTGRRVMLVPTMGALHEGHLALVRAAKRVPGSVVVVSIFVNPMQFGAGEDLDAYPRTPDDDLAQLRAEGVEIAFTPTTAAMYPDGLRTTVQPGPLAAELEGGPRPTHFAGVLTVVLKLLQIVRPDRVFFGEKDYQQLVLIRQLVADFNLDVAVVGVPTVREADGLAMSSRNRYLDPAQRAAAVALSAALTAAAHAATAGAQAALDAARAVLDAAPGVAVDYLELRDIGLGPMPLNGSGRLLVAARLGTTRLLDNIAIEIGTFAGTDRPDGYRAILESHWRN

| Structure (SMILES) | inhibition |
| --- | --- |
| CCCCn1c(=O)[nH]c(=O)c2c1nc(-c1ccncc1)n2CCOC | 1% (inactive) |
| O=C(CSc1nnc(-c2ccncc2)o1)Oc1ccccc1 | 0% (inactive) |
| COc1ccc(-c2noc(CN(C(=O)C(C)(C)C)C(C)C)n2)cc1 | 0% (inactive) |
| CN(C)CCSc1nnc2sc3ccccc3n12 | 8% (inactive) |
| COC(=O)C(C)C1Sc2ccccc2NC1=O (stereo not given) | 11% (inactive) |
| Nc1nnc(C(=O)c2ccccc2N)s1 | 0% (inactive) |
| COc1ccc(Cn2nnnc2CN2CCOCC2)cc1 | 6% (inactive) |
| CCc1cc(-c2[nH]ncc2-c2ccc3c(c2)OCO3)c(O)cc1O | 0% (inactive) |
| CCc1nc2sc3c(c2c(=O)o1)CCCC3 | 0% (inactive) |
| COc1ccc(CCNC(=O)COc2ccc(S(=O)(=O)N3CCOCC3)cc2)cc1 | 6% (inactive) |
| COc1ccc(N2CCN(CCCNS(=O)(=O)c3c(C)noc3/C=C/N(C)C)CC2)cc1 | 15% (inactive) |
| C=CCn1c2ccccc2c2nnc(SCC(=O)NC(C(=O)OC)C(C)C)nc21 (stereo not given) | 4% (inactive) |
| Cc1c(Br)c(C(F)(F)F)nn1CC(=O)NCCN1CCOCC1 | 0% (inactive) |
| Cc1[nH]nc(N=CC2=C(O)CC(C)(C)CC2=O)c1-c1ccc(Cl)cc1 | 0% (inactive) |
| COc1cc(Br)cc(CN2CCN(C/C=C/c3ccccc3)CC2)c1O | 0% (inactive) |
| OC(CN1CCCCC1)Cn1c(C(F)(F)F)nc2ccccc21 (stereo not given) | 9% (inactive) |
| CCN(CC)C(=O)CSc1nc2ccccc2c(=O)n1CCC(=O)NCc1ccc(F)cc1 | 0% (inactive) |
| Cc1cccc(-n2ncc3c(NCc4ccccn4)ncnc32)c1 | 6% (inactive) |
| Cc1cccc(C)c1OCc1nnc(SCC(=O)Nc2ccccc2F)o1 | 0% (inactive) |
| N#Cc1ccc(-c2csc(NC(=O)C3CC3)n2)cc1 | 0% (inactive) |

| Structure (SMILES) | inhibition |
| --- | --- |
| O=C(CSC1=NC(=O)C(Cc2ccccc2)C(=O)N1)NC1CCCCC1 (stereo not given) | 0% (inactive) |
| CCC1SC2=NC(C)=C(C(=O)OC)C(c3ccc(C)cc3)N2C1=O (stereo not given) | 7% (inactive) |
| O=C(C1CCCN(S(=O)(=O)c2cccnc2)C1)N1CCN(c2ccccn2)CC1 (stereo not given) | 0% (inactive) |
| CC(C)C(=O)Nc1nnc(CCc2nnc(NC(=O)C(C)C)s2)s1 | 2% (inactive) |
| CCOC(=O)c1cc(-c2ccco2)nc2c1c(C)nn2CCC#N | 0% (inactive) |
| CCOC(=O)C(NC(=O)Nc1ccccc1)(OCC)C(F)(F)F (stereo not given) | 0% (inactive) |
| CCCNC(=O)c1cc(S(=O)(=O)N2CCc3ccccc32)ccc1F | 0% (inactive) |
| COCCn1c(SCC(=O)Nc2sc(C)c(C)c2C#N)nnc1C(C)C | 0% (inactive) |
| COc1cc(C(N)=O)ccc1OCc1ccccc1 | 3% (inactive) |
| NC(=O)c1cc(-c2ccccc2)nc(Oc2ccccc2)n1 | 1% (inactive) |
| CCSc1nc(O)c(C2OC(=O)c3c2ccc(OC)c3OC)c(=O)n1-c1ccccc1 (stereo not given) | 0% (inactive) |
| CC(C(=O)c1ccccc1)n1cnc2ccccc2c1=O (stereo not given) | 9% (inactive) |
| COc1ccc(OC)c(NS(=O)(=O)Cc2ccccc2)c1 | 0% (inactive) |
| CN(C)c1nc(Oc2ccc(=O)n(C)n2)nc(N2CCOCC2)n1 | 0% (inactive) |
| Cc1c(C(=O)NC2CCCc3ccccc32)oc2ccc(S(=O)(=O)N3CCOCC3)cc12 (stereo not given) | 6% (inactive) |
| Cc1ccc(C(C(=O)NC2CCCCC2)N2CCOCC2)cc1 (stereo not given) | 0% (inactive) |
| O=C(NCc1ccco1)c1cc2cc3ccc(Cl)cc3nc2o1 | 4% (inactive) |
| O=C(Nc1ccc(F)cc1)c1cccc2c1C(=O)N(Cc1ccccn1)C2 | 0% (inactive) |
| O=C(CN1CCC(n2nnc3cc(F)ccc32)CC1)Nc1ccc2c(c1)CCC2 | 0% (inactive) |
| CNCCCC1c2ccccc2C=Cc2ccccc21 | 0% (inactive) |
